Laboratory results from PubChem BioAssay AID589 (National Center for Advancing Translational Sciences (NCATS), 2007).
The campaign covered roughly 59,000 compounds. About 6,200 (11%) were called active. Roughly 9% stayed inconclusive and do not appear here. No stated cut-off is given here; in the data, active means max dye-equivalent concentration above about 10 nM; inconclusive means mostly about 1.1 nM to 9.6 nM; inactive means weaker than that. Many of the other results were omitted from the sample, so actives are more common in it than they were. Some structures have more than one record in an assay (separate samples or runs), and their calls can disagree.

assay: qHTS Assay for Spectroscopic Profiling in 4-MU Spectral Region; conditions: compound autofluorescence, 340/450 nm, 4-MU equivalents; hits give high values
Source text: NIH Molecular Libraries Screening Centers Network [MLSCN] NIH Chemical Genomics Center [NCGC] […] Occasionally, the artifactual effect may originate from the compounds own spectral or other biophysical properties which generally tend to track its assay concentration. Pre-screening/profiling the library with respect to the compounds spectral properties should help one exclude false positives early on. While the most informative fluorescent profiling data set is obtained by performing a full excitation and emission scan of each well by using a monochromator-based plate reader, such an approach is practical only on a very limited scale as scanning each well requires long time. An alternative approach, applied here, is to perform plate reader scans using selected excitation and emission wavelength pairs to generate a multidimensional relational database that correlates compound concentration and the respective relative fluorescence intensity at a given wavelength set. A standard curve of 4-methylumbelliferone (4-MU) present on each plate as six-point concentration series, was used to compute a normalized fluorescence response, termed dye-equivalent concentration, for each compound at each concentration.
NCGC Assay Protocol Summary: Buffer: 100 mM Tris buffer, pH 8.0 Dye standard plate: The wells in columns 1 through 4 of a Kalypsys polypropylene 1536-well compound plate were filled with standard solutions of fluorophore corresponding to the spectral region of interest. Solutions of 4-MU were placed in the following wells: A1, B1: 3 mM, A2, B2: 300 uM, A3, B3: 30 uM, A4, B4: zero (DMSO), C1, D1: 3 uM, C2, D2: 900 nM, C3, D3: 300 nM, C4, D4: zero (DMSO). Assay Steps: Six uL of buffer were dispensed to 1536-well Greiner black plates. Compounds and dye standards (23 nL) were transferred via Kalypsys PinTool. The plates were incubated for 15 min at room temperature, and then read on ViewLux (Perkin-Elmer) High-throughput CCD imager using 340 nm and 450 nm excitation and emission filter set. Keywords: NIH Roadmap, MLSCN, MLI, MLSMR, qHTS, NCGC, Fluorescent Profiling, 4MU, 4-MU

Max dye-equivalent concentration, active:
Cc1ccc2c(c1)sc1ncc(NC(=O)c3ccccc3)c(=O)n12 55 nM
O=C1NC(c2ccncc2)Nc2sc3c(c21)CCCC3 (stereo not drawn) 59 nM
COc1ccc(CSc2nc(N3CCOCC3)c3c(c2C#N)CC(C)(C)OC3)cc1 30 nM
CC(C)Cc1nc(N2CCOCC2)c(C#N)c2c1CCC2 56 nM
O=C(Cn1cc(C(=O)c2cccs2)c2ccccc21)NCc1cccs1 29 nM
COc1ccc2[nH]c3c(=O)n(Cc4ccco4)cnc3c2c1 92 nM
CC(NCCO)C(=O)C12CC3CC(CC(C3)C1)C2 (stereo not drawn) 36 nM
Cc1cc(C)c(C#N)c(SCc2ccccc2C(=O)O)n1 13 nM
CCN(CC)CCNC(=O)c1cc(S(C)(=O)=O)ccc1OC 10 nM
CNC(=O)c1cc2c(ccc3ccccc32)oc1=N 9900 nM
Cc1ccc2c(c1)c1ncnc(N3CCc4ccccc4C3)c1n2C 140 nM
C[N+](C)(CCCCCC[N+](C)(C)CCCN1C(=O)c2cccc3cccc(c23)C1=O)CCCN1C(=O)c2cccc3cccc(c23)C1=O 260 nM
CC1CCc2c(sc(NC(=O)c3ccc(Cn4cc(Br)cn4)o3)c2C(N)=O)C1 (stereo not drawn) 100 nM
O=C(OC1CCOC1=O)c1ccc(-c2nc3ccccc3s2)s1 (stereo not drawn) 550 nM
CCOc1ccc2[nH]c(=O)c(CN(Cc3nnnn3CCc3ccccc3)CC3CCCO3)cc2c1 (stereo not drawn) 76 nM
COc1ccc2[nH]c(=O)c(CN(Cc3nnnn3CCc3ccccc3)CC3CCCO3)cc2c1 (stereo not drawn) 360 nM
COc1ncc2nc(-c3ccc(Cl)cc3)c(=O)n(C)c2n1 27 nM
N#C/C=C1\Sc2ccccc2C(=O)N1CC(=O)N1CCN(S(=O)(=O)c2ccccc2)CC1 18 nM
CC(Nc1nc(N2CCCC2)nc2ccccc12)c1ccccc1 (stereo not drawn) 150 nM
CCCCc1cc(=O)oc2cc(C)cc(OCc3nn[nH]n3)c12 59 nM
CN1CCN(c2ncc3nc(-c4ccc(Cl)cc4)c(=O)n(-c4ccccc4)c3n2)CC1 52 nM
COc1cc(OC)cc(C(=O)Nc2ccc(-c3nc4ccccc4o3)c(O)c2)c1 330 nM

Max dye-equivalent concentration, inactive:
Cc1ccc(C(=O)COc2cccc(NC(=O)c3ccco3)c2)cc1
Cc1ccc(C(=O)CSc2nnc(Cn3nnc4ccccc43)n2C)cc1
Cc1ccccc1N1C(=O)C2ON(c3ccccc3)C(c3ccncc3)C2C1=O (stereo not drawn)
Cc1ccc2c(c1)C(O)(CC(=O)c1cccnc1)C(=O)N2 (stereo not drawn)
O=C(c1ccco1)N1CCN(C(=O)C2CC(c3ccc(Cl)c(Cl)c3)=NO2)CC1 (stereo not drawn)
CC(=O)Cc1nsc(NC(=O)c2ccc(COc3ccc(C)cc3)o2)n1
COC(=O)CN(c1cccc(C(C)=O)c1)S(C)(=O)=O
COCCNC(=O)C(c1ccc(C)o1)N(Cc1ccccc1)C(=O)Cn1nnc2ccccc21 (stereo not drawn)
CCOC(=O)c1ccc(N2C(=O)CC(N3CC(C)OC(C)C3)C2=O)cc1 (stereo not drawn)
COc1ccc(CCn2nnnc2C(c2ccccc2)N2CCN(C)CC2)cc1OC (stereo not drawn)
O=C(CNC(=O)c1ccc(Cl)cc1Cl)NCC(=O)Nc1ccccc1N1CCOCC1
CCOC(=O)c1cc2occc2n1CC(=O)NC1CCC(C)CC1 (stereo not drawn)
Cn1cnc2c1c(=O)n(Cc1c(Cl)cccc1Cl)c(=O)n2C
Cn1c(=O)[nH]c(=O)c2c1nc(Br)n2CCCCSc1nc2ccccc2o1
O=C(CCC(=O)c1cccs1)NCc1ccccc1
COc1ccc(O)c(C(=O)c2cnc3onc(C(C)C)c3c2)c1
Cc1nnc(SCC(=O)NCc2cccs2)[nH]c1=O
Cc1ccc(-c2noc(-c3ccccc3C(=O)NCC3CCCO3)n2)cc1 (stereo not drawn)
Cc1nc2cnc(Oc3cccc(Cl)c3)nc2n(C2CC2)c1=O
Cc1ccc(S(=O)(=O)N2CCN(C(=O)CCC(=O)NC3CCCc4ccccc43)CC2)cc1 (stereo not drawn)
c1ccc2[nH]c(NCCN3CCOCC3)nc2c1
CSc1ccc(S(=O)(=O)NCc2ccc(Cl)cc2)cc1
COc1ccc(OC)c([C@H](O)CNC(=O)CN)c1
O=C(O)c1ccc(NC(=O)c2cccs2)cc1
CCS(=O)(=O)N1CCCC(C(=O)NCc2ccc(C)cc2)C1 (stereo not drawn)
Cc1ccc(-n2c(N)c(C(=O)N3CCOCC3)sc2=S)c(C)c1
CC(=O)CSc1nnc(CSc2ncccn2)n1C1CCCCC1
Cc1[nH]c(N)nc(=S)c1CCCNc1ccccc1
COc1ccc2c(c1)CCc1c(C(=O)Nc3c(C)n(C)n(-c4ccccc4)c3=O)noc1-2
COc1ccccc1C(=O)N1CCNC(=O)C1CC(=O)Nc1ccc(Cl)cc1 (stereo not drawn)
C=CCn1c(COc2ccccc2)nnc1SCC(=O)NCC(=O)OCC
Cc1cccc(N)c1SC1CCCCC1O (stereo not drawn)
O=C(COC(=O)CCC(=O)c1cccs1)NCc1ccco1
O=C(c1ccco1)N1CCN(C(=O)C2c3ccccc3Oc3ccccc32)CC1
Cn1nnc(NC(=O)CSc2ncn[nH]2)n1
CC(=O)Nc1cccc(-c2cnc3ccccc3n2)c1
CCn1c(COc2ccccc2)nnc1SCC(=O)Nc1ccc2c(c1)OCCO2
Cc1ccc(C)c(N(CC(=O)NCc2ccco2)C(=O)CCC(=O)Nc2ccccn2)c1
CC(c1ccco1)N(C(=O)c1ccc(S(=O)(=O)N2CCCCC2)cc1)c1ccccn1 (stereo not drawn)
COC(=O)c1sc(NC(=O)c2ccc(OC)cc2OC)nc1C
CCCSC1=C(C#N)C(c2ccccc2C)C(C(=O)OC)C(=O)N1 (stereo not drawn)
CC(C)NC[C@H](O)c1ccc2ccccc2c1
CCOC(=O)C1(C(F)(F)F)N=C(N(C)C)OC(N(C)C)=N1
O=C(CSc1nnc(-c2cnccn2)n1Cc1ccco1)c1ccc(Cl)c(Cl)c1
CS(=O)(=O)N1CCCC(C(=O)N2CCOCC2)C1 (stereo not drawn)
Cc1ccc(-n2ncc3c(N4CCN(c5ccc(F)cc5)CC4)ncnc32)c(C)c1
CCCCC(=O)Nc1cc(C)c2c(=O)oc3ccccc3c2n1
COCCNC(=O)CN(C(=O)CCC(=O)Nc1cc(C)on1)c1ccc(C)cc1C
C=CCN(c1ccc(C(N)=O)cc1)S(C)(=O)=O
C[C@H]1O[C@@H](CC(=O)O)Cc2c1c(O)c1c(O)cc(-c3cc(=O)c4c(=O)c5c(c(=O)c=4c3=O)C[C@H](CC(=O)O)O[C@@H]5C)c(O)c1c2O
Cc1oc2nc(SCC(=O)NCc3cccnc3)nc(N)c2c1C
CC1(c2ccccc2Cl)NC(=O)N(CC(=O)NC(=O)NCc2ccco2)C1=O (stereo not drawn)
COc1ccc(NC(=O)N2CC3(CCN(C(C)=O)CC3)C2)cc1
COCCNc1ccnc(-c2cccc(NS(C)(=O)=O)c2)n1
O=C(c1cc(C(F)(F)F)cc(C(F)(F)F)c1)N1CCC2(CCCN(Cc3ccncc3)C2)CC1
CCC(C)(C)n1nnnc1C(c1cccs1)N1CCN(Cc2ccccc2)CC1 (stereo not drawn)
Cn1c(=O)cc(OCCCC(=O)N2CCN(c3ccccn3)CC2)c2ccccc21
Oc1ccc2nc(Cc3ccccc3)[nH]c2c1
COc1ccc(N2C(=O)CCC(C(=O)N(C)C3CCCCC3)C2c2ccc(OC)c(OC)c2)cc1 (stereo not drawn)
CCCCCCC(=O)N(O)C1CC(=O)N(c2ccccc2)C1=O (stereo not drawn)
Cc1cc(=O)oc(C)c1C(=O)NC1CC(C)(C)NC(C)(C)C1
CS(=O)(=O)c1ccc2nc(NC(=O)CN3CCCCCC3)sc2c1
CCOC(=O)CC1=CC(=O)Nc2ccccc2N1
COc1ccc(C2C(C(=O)Nc3ccccc3OC)=C(C)Nc3nnnn32)c(OC)c1 (stereo not drawn)
C[C@@H]1CC[C@H]2[C@H](C)[C@H]3[C@H](C[C@H]4[C@@H]5CC=C6C[C@@H](O)CC[C@@]6(C)[C@@H]5C[C@@H](O)[C@]34C)N2C1
CC1(C)CC(=O)c2sc(N)nc2C1
Nn1c(SCC(=O)NC(=O)NC2CCCC2)nnc1-c1ccccc1F
CN(C)c1nc2n(c(=O)n1)CCO2
COc1cc(C2C(C(=O)c3ccc(C)o3)=C(O)C(=O)N2Cc2cccnc2)ccc1O (stereo not drawn)
COc1ccc(OC)c(NC(=O)Cn2c(=O)oc3ccccc32)c1
COc1ccc(C(c2nnnn2Cc2cccs2)N2CCN(c3ccccc3)CC2)cc1OC (stereo not drawn)
CC(=O)N1CCC2(CCCN(c3ncccn3)C2)CC1
c1ccc2c(c1)OCC(c1nn3cnnc3s1)O2 (stereo not drawn)
CC(C)(CSc1nncn1/N=C/c1ccco1)NS(=O)(=O)c1ccc(Cl)cc1
CCOc1ccccc1C(=O)NCc1ccco1
COc1ccccc1CNC(=O)CCCn1c(=O)c2ccccc2n(CC(=O)NC2CCCC2)c1=O
CCCCn1c(SCC(=O)NCCc2ccc(OC)c(OC)c2)nc2c1c(=O)n(C)c(=O)n2C
NC(=O)CSc1c[nH]c2ccccc12
O=C1c2cccnc2C(Nc2ccc(S(=O)(=O)N3CCCCCC3)cc2)N1Cc1ccccc1 (stereo not drawn)
CC(C)CNS(=O)(=O)c1ccc(OCC(=O)Nc2ccc3c(c2)OCO3)c(Cl)c1
CC(C)(C)C(=O)CCN1C(=O)C2(OCCO2)c2ccccc21
Cc1cc(C)nc(-n2nc(C)cc2NC(=O)c2ccc(Br)o2)n1
COc1cccc(Cn2c(=O)c(C)nc3cnc(Oc4ccccc4)nc32)c1
Oc1c(Br)cc(CN(Cc2cc(Br)c(O)c(Br)c2)C2CCCCC2)cc1Br
O=C(Nc1ccon1)c1sc2ccccc2c1Cl

outcome, inactive:
CCN(CC)CCNC(=O)c1cc(S(C)(=O)=O)ccc1OC
